Pf apPOL block – Pf-apPOL DNA polymerase inhibition. Recombinant Pf-apPOL, molecular beacon fluorescence, 1.5 h. inhibition, % at 10 µM. 0.25% of 210,000 active. AID 1794808
mHTT CaM bind – mHTT-calmodulin interaction abrogation; AlphaScreen His-mHTT/GST-CaM binding, luminescence; 3.6% of 190,000 active; P42858; inhibition, % at 15 µM; AID 1671202;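 further: 0% = both proteins with DMSO and 100% = one protein alone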
Numbers without * were called inactive; i = inactive; · = no result given. Only a selection was taken, and hits are over-represented in it overall. No stated cut-off is given here; in the data, active means inhibition above about 50%; inactive means the rest.

SMILES	Pf apPOL block	mHTT CaM bind
OC(C#CCN1CCOCC1)c1ccccc1 (stereo not given)	-2	1
Cc1ccc(C(=O)NCc2nnc3n2CCCC3)s1	-1	-5
O=C1NC(=Nc2ccccc2Cl)S/C1=C/c1ccsc1	-2	44
COc1ccc(C(=O)N2CCc3c(nc4cc(-c5ccccc5)[nH]n4c3=O)C2)c(OC)n1	-1	56*
COc1ccccc1-c1cc(-c2ccccc2)nc(N)c1C#N	-7	-75
CN1CCN(CCCNC(=O)c2ccc3c(c2)N(C)C(=O)C2CCCCN32)CC1 (stereo not given)	-1	2
Oc1ccc(Cl)cc1C1=NNC(c2ccc3c(c2)OCCO3)C1 (stereo not given)	-3	63*
CC1=NN(c2ccc(Cl)c(C(=O)O)c2)C(=O)/C1=C/c1ccc(Cl)cc1	3	6
COc1ccccc1Nc1c([N+](=O)[O-])c(=O)oc2ccccc12	2	10
